Test results as given in the supplement of paper PMC12350171.
Structures can show the parent of a compound that is named as a salt. Values without a mark were called inactive.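 How the source made its calls: active = normalised median growth AUC below 0.1 of DMSO control; inactive = AUC 0.1 or higher.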

What follows are compounds tested on S. enterica typhimurium WT (assay: growth AUC normalised to DMSO control (median) (fraction of control); higher = less growth inhibition, active = hit call of the paper). Settings: 20 µM.
Summary of the method: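 For normalised area under the curve, growth curves were truncated at entry into stationary phase, integrated by the trapezoidal rule and divided against vehicle wells on the same plate. The curves came from strains passaged twice overnight without oxygen and then grown in mGAM in 96-well plates at a starting OD578 of 0.01. Each well held an approved-drug library compound at 20 μM with 1% DMSO, and OD578 was read hourly for 24 h in an anaerobic incubator. Values are medians of three biological replicates.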
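Further: active when median AUC fell below 0.1.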

Structure (SMILES)	growth AUC normalised to DMSO control
CCCCCOC(=O)Nc1nc(=O)n([C@@H]2O[C@H](C)[C@@H](O)[C@H]2O)cc1F [Capecitabine]	0.982
CC(C)(C)C(O)/C=C/c1ccc2c(c1)OCO2 (stereo unspecified) [Stiripentol]	1
COc1cc(N)cn[n+]1-c1ccccc1 [Amezinium metilsulfate]	1
Nc1ccc2cc3ccc(N)cc3nc2c1 [Proflavine hemisulfate]	0.955
Nc1cc(C(Cl)=C(Cl)Cl)c(S(N)(=O)=O)cc1S(N)(=O)=O [Clorsulon]	1
O=C(NC1CCN(CCCCC2(C(=O)NCC(F)(F)F)c3ccccc3-c3ccccc32)CC1)c1ccccc1-c1ccc(C(F)(F)F)cc1 [Lomitapide]	1.01
CCOC(=O)c1ccc(C#Cc2ccc3c(c2)C(C)(C)CCS3)nc1 [Tazarotene]	1
C/C(=C(\CCOC(=O)c1ccccc1)SS/C(CCOC(=O)c1ccccc1)=C(/C)N(C=O)Cc1cnc(C)nc1N)N(C=O)Cc1cnc(C)nc1N [Bisbentiamine]	1.01
C[C@@H]1CCO[C@H]2Cn3cc(C(=O)NCc4ccc(F)cc4F)c(=O)c(O)c3C(=O)N12 [Dolutegravir]	1
O=S(=O)(c1cccc2cnccc12)N1CCCNCC1 [Fasudil Hydrochloride]	1
CCCCCCNC(=O)n1cc(F)c(=O)[nH]c1=O [Carmofur]	0.806
COc1cc(Nc2c(C#N)cnc3cc(OCCCN4CCN(C)CC4)c(OC)cc23)c(Cl)cc1Cl [Bosutinib]	1
C[C@@H]1C[C@H]2[C@@H]3C[C@H](F)C4=CC(=O)C=C[C@]4(C)[C@@]3(F)[C@@H](O)C[C@]2(C)[C@@]1(O)C(=O)COC(=O)C(C)(C)C [Flumethasone pivalate]	0.999
CC(C)[C@H](N)C(=O)OCC(CO)OCn1cnc2c(=O)nc(N)[nH]c21 (stereo partly specified) [Valganciclovir hydrochloride]	1
CC(=O)OC(C)OC(=O)C(C)c1ccc(-c2ccccc2)c(F)c1 (stereo unspecified) [Flurbiprofen axetil]	1.01
CO[C@@H]1[C@@H](OC(N)=O)[C@@H](O)[C@H](Oc2ccc3c(O)c(NC(=O)c4ccc(O)c(CC=C(C)C)c4)c(=O)oc3c2C)OC1(C)C [Novobiocin sodium salt]	0.999
CC1=C(C)C(=O)C(C(CCCCCC(=O)O)c2ccccc2)=C(C)C1=O (stereo unspecified) [Seratrodast]	1.01
Cc1ccc(O)c([C@H](CCN(C(C)C)C(C)C)c2ccccc2)c1 [Tolterodine tartrate]	1
CC1CC(OC(=O)C(O)c2ccccc2)CC(C)(C)C1 (stereo unspecified) [Cyclandelate]	1
CC(C)=CCOc1ccc(/C=C/C(=O)c2ccc(OCC=C(C)C)cc2OCC(=O)O)cc1 [Sofalcone]	1
C=CC[C@@H]1/C=C(\C)C[C@H](C)C[C@H](OC)[C@H]2O[C@@](O)(C(=O)C(=O)N3CCCC[C@H]3C(=O)O[C@H](/C(C)=C/[C@@H]3CC[C@@H](O)[C@H](OC)C3)[C@H](C)[C@@H](O)CC1=O)[C@H](C)C[C@@H]2OC [Tacrolimus Monohydrate]	0.998
CO[C@@]12[C@H](COC(N)=O)C3=C(C(=O)C(C)=C(N)C3=O)N1C[C@@H]1N[C@@H]12 [Mitomycin C]	0.196
C=C(NC(=O)C(=C)NC(=O)c1csc(C2=N[C@@H]3c4csc(n4)[C@H]4NC(=O)c5csc(n5)[C@H]([C@](C)(O)[C@@H](C)O)NC(=O)[C@H]5CSC(=N5)/C(=C/C)NC(=O)[C@H]([C@@H](C)O)NC(=O)c5csc(n5)[C@]3(CC2)NC(=O)[C@H](C)NC(=O)C(=C)NC(=O)[C@H](C)NC(=O)[C@H]([C@@H](C)CC)N[C@@H]2C=Cc3c([C@H](C)O)cc(nc3[C@H]2O)C(=O)O[C@@H]4C)n1)C(N)=O [Thiostrepton]	1
CCN(CC)CCOCCOC(=O)C(CC)(CC)c1ccccc1 [Oxeladin citrate]	0.995
C=CCOc1ccc(CC(=O)O)cc1Cl [Alclofenac]	1
O=C(O)c1ccccc1Nc1cc(Cl)ccc1C(=O)O [Lobenzarit disodium]	1.02
